WNV NS2B-NS3 inh = inhibitors of WNV NS2B-NS3 protease, primary screen, biochemical, fluorogenic substrate | Genome polyprotein (West Nile virus), P06935 | fluorogenic substrate Ex360/Em465; hits give low values | z-score (test concentration not listed) | 65,000 tested, 0.18% active | AID 577, 2007; in the data active means z-score below about -3
D1 mod = D1 CRE-luciferase signal change, two-sided – cell-based, HEK293 D1, dopamine EC30, D1 allosteric modulator project, primary screen. B-score at 10 µM. 58,000 tested, 5.9% active. D(1A) dopamine receptor (Homo sapiens), P21728. dopamine EC30 potentiation; actives deviate in either direction;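 active means luminescence count or its row- and column-corrected plate score outside the 99.7% band of the plate's sample wells, on either side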
M1 agonist = M1 muscarinic receptor agonists, primary screen, CHO-M1 cells, Fluo-4 calcium, agonist mode. B-score at 10 µM. 64,000 tested, 3% active. Fluo-4 calcium fluorescence; hits give high values. Muscarinic acetylcholine receptor M1;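 active means fluorescence rise, raw or as B-score row- and column-corrected plate score, outside the 99.7% band of its plate's samples, either direction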
M1 antag = antagonists of rat M1 muscarinic receptor; B-score at 10 µM; AID 628, 2007; CHO-M1 cells, Fluo-4 calcium, ACh EC80 antagonist mode; hits give low values; 64,000 tested, 3.4% active;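 active means calcium fluorescence response, raw or row-and-column corrected B-score, differing from the plate sample mean either way at a set confidence level, mostly lower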
Target sequence (P08482 whole entry, looked up): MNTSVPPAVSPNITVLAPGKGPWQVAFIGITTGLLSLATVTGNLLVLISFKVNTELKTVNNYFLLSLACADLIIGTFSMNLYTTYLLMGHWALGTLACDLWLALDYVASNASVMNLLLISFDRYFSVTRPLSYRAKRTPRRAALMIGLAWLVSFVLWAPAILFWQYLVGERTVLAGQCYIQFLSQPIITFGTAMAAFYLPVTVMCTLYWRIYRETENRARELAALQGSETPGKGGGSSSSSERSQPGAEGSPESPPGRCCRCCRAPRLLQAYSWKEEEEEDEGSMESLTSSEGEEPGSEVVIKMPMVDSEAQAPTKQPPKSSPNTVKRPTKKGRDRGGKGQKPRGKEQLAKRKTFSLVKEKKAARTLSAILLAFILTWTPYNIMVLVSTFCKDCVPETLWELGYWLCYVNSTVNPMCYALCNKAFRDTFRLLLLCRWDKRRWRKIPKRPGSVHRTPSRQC
Htt clearance = clearance of mutant huntingtin inclusions, primary screen, imaging, HeLa Exon1htt(103Q)mCFP, confocal imaging. aggregate imaging; zero = plate's median compound well. inhibition, % at 1.5 µM. 47,000 tested, 0.42% active;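 active means inhibition of aggregate fluorescence above about 70%, also judged a hit by eye on the cell image, limit read from the data, passing the limit was not always enough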;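 further: cells exposed to compound for three days before fixation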
M1 antag confirm = rat M1 muscarinic receptor antagonists, confirmation, CHO cells, Fluo-4 calcium, duplicate. shares compounds with M1 antag. ACh EC80 antagonism; hits give low values. calcium response (max-min fluorescence) at 10 µM. 1,700 tested, 43% active;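 active means calcium response below the same-plate mean of wells given acetylcholine alone at its 80%-effect dose, minus 3 SD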
mGluR4 antag = human mGluR4 response to M1 antagonist hits, M1 allosteric modulator project, cell-based, antagonist mode, secondary assay 1. shares compounds with M1 antag. CHO-mGluR4 calcium flux, Fluo-4 fluorescence, glutamate EC80; hits give low values. fluorescence response (max-min) at 10 µM. 1,700 tested, 0.9% active. AID 678, 2007;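 active means fluorescence response below the plate's average for near-maximal glutamate wells, less 3 SD of those wells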;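 further: raw unnormalized fluorescence span taken in the window right after glutamate addition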
Large screens that a line does not name were inactive (follow-up assays come after a bar, where shown). In the library only some 8.9% were active in any assay of this set; here they are far more common.

Cc1cccc(Cn2c(=O)c3c(nc4n3CCCN4Cc3ccccc3)n(C)c2=O)c1	none
Cc1cc(NC(=O)C23CCC(C)(c4nc5cc(Cl)c(Cl)cc5nc42)C3(C)C)no1 (stereo not given)	none
O=C(CC(C(=O)N1CCc2ccccc21)n1ccnc1)N1CCc2ccccc2C1 (stereo not given)	none
O=C(CN1CCCC(O)C1)N1c2ccccc2Sc2ccc(C(F)(F)F)cc21 (stereo not given)	M1 antag -10.6 (no result: Htt clearance) | M1 antag confirm 16 | mGluR4 antag inactive
CCOc1ccc(-c2nnc3n2N=C(c2ccc(OC)cc2)CS3)cc1	none (no result: D1 mod, Htt clearance)
Cc1ccc2c(c1)NC(=O)C(CC(=O)Nc1ccc(CN3CCC(C)CC3)cc1)O2 (stereo not given)	M1 antag -9.35 | M1 antag confirm 14.4 | mGluR4 antag inactive
CCN1CCN(Cc2ccc(NC(=O)CC3Oc4ccc(C)cc4NC3=O)cc2)CC1 (stereo not given)	M1 antag -3.86, Htt clearance inconclusive | M1 antag confirm 335 | mGluR4 antag inactive
COc1ccc(-n2c(=O)cc(N3CCN(c4ccccc4OC)CC3)[nH]c2=O)cc1	none (no result: Htt clearance)
CSc1nnc2c(n1)OC(c1cccn1C)N(C(C)=O)c1ccccc1-2 (stereo not given)	M1 antag -5.7 (no result: Htt clearance) | M1 antag confirm 158 | mGluR4 antag inactive
CS(=O)(=O)c1cnc(-c2ccccc2)nc1Oc1ccc(Cl)cc1	none (no result: WNV NS2B-NS3 inh, D1 mod, M1 agonist, M1 antag)
N#Cc1c(/N=C/c2ccco2)oc(-c2ccccc2)c1-c1ccccc1	none (no result: Htt clearance)
Cc1ccc2c(c1)NC(=O)C(CC(=O)NCCN(CC(C)C)CC(C)C)O2 (stereo not given)	M1 antag -5.63 | M1 antag confirm 305 | mGluR4 antag inactive
Cc1ccc(S(=O)(=O)Nc2nsc(N)n2)cc1	M1 antag -2.85 (no result: Htt clearance) | M1 antag confirm inactive | mGluR4 antag inactive
O=C(NCCCN1CCN(c2cccc(Cl)c2)CC1)C1CCC(=O)N1Cc1ccccc1Cl (stereo not given)	M1 antag -2.04 | M1 antag confirm inactive | mGluR4 antag inactive
Cc1ccc(NCN2C(=O)C3CC=CCC3C2=O)cc1 (stereo not given)	none (no result: WNV NS2B-NS3 inh, D1 mod, M1 agonist, M1 antag)
NC(=O)COc1ccc(=O)n(-c2ccccc2)n1	M1 antag -2.36 (no result: D1 mod) | M1 antag confirm inactive | mGluR4 antag inactive
CCOC(=O)c1nnc2cc(-c3ccccc3)nn2c1C	M1 antag -2.6 | M1 antag confirm inactive | mGluR4 antag inactive
CC(Oc1ccc(Cl)cc1Cl)C(=O)NCCCn1ccnc1 (stereo not given)	none (no result: D1 mod, Htt clearance)
CS(=O)(=O)c1nc(-c2cccs2)cc(C(F)(F)F)n1	none
COc1ccc(C(=O)N2CCOCC2)cc1Br	none
CCc1sc(NC(=O)COC)nc1-c1ccccc1	M1 antag -5.95 (no result: D1 mod, Htt clearance) | M1 antag confirm 456 | mGluR4 antag inactive
CCN1CCN(Cc2ccc(NC(=O)Nc3ccccc3Cl)cc2)CC1	D1 mod -3.3, M1 antag -3 (no result: Htt clearance) | M1 antag confirm inactive | mGluR4 antag inactive
COCCOC(=O)c1c(C)nc(SCC(=O)Nc2ccc(OC)cc2)c(C#N)c1-c1ccco1	none (no result: Htt clearance)
CN1CCN(C(=O)c2cc3c(n(-c4ccccc4)c2=O)CC(C)(C)CC3=O)CC1	none
CCOC(=O)c1ccc(N2C(=O)C3ON(c4ccccc4)C(c4ccco4)C3C2=O)cc1 (stereo not given)	none (no result: Htt clearance)
CC(=O)Nc1nc(CC(C)C)cc2c1c(=O)oc1ccccc12	none
CCS(=O)(=O)N1CCC(C(=O)N2CCc3ccccc3C2)CC1	none (no result: Htt clearance)
Cc1cccn2c(=O)c3cc(C(=O)NC4CCCC4)c(=N)n(C4CCCC4)c3nc12	M1 antag -4.77 (no result: Htt clearance) | M1 antag confirm 367 | mGluR4 antag inactive
O=C(Nc1ccccc1-c1ccccc1)NC1CCN(CC(=O)N2CCOCC2)CC1	M1 antag -5.95 | M1 antag confirm 323 | mGluR4 antag inactive

Screens: PubChem, several laboratories
